ChEMBL document CHEMBL1961873, “Compounds: GSK PKIS; Assays: Nanosyn kinase panel” (2012)
Values joined by “and” are separate entries in the source; they are usually repeats but may differ in a detail not shown here. Identical values can stand only once.

Legend:
[1] = biological target: Tyrosine-protein kinase SYK (Homo sapiens) (UniProt P43405); conditions: at 1 µM
[2] = biological target: T1, Tyrosine-protein kinase Tec (Homo sapiens) (UniProt P42680); conditions: at 0.1 µM
T1 sequence (whole entry): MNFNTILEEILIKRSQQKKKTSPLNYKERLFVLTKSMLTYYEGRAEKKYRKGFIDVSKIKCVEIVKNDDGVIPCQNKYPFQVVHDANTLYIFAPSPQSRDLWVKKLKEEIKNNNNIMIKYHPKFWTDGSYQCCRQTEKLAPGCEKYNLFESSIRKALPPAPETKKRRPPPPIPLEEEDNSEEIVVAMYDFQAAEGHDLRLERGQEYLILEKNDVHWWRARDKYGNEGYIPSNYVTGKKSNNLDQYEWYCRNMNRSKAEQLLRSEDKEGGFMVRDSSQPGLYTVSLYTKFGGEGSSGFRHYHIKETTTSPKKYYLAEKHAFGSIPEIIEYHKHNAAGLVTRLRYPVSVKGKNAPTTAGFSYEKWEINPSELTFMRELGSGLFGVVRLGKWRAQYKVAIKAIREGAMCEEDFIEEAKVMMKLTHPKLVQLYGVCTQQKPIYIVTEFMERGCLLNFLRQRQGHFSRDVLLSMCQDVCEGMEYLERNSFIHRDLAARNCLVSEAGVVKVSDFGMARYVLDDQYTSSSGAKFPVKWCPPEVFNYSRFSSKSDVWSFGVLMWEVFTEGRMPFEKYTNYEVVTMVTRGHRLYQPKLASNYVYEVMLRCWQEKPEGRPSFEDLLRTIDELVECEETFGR

[3] = biological target: T1, Tyrosine-protein kinase Tec (Homo sapiens); conditions: at 1 µM
[4] = biological target: Angiopoietin-1 receptor (Homo sapiens) (UniProt Q02763); conditions: at 0.1 µM
Angiopoietin-1 receptor (Homo sapiens), sequence (Q02763 whole entry): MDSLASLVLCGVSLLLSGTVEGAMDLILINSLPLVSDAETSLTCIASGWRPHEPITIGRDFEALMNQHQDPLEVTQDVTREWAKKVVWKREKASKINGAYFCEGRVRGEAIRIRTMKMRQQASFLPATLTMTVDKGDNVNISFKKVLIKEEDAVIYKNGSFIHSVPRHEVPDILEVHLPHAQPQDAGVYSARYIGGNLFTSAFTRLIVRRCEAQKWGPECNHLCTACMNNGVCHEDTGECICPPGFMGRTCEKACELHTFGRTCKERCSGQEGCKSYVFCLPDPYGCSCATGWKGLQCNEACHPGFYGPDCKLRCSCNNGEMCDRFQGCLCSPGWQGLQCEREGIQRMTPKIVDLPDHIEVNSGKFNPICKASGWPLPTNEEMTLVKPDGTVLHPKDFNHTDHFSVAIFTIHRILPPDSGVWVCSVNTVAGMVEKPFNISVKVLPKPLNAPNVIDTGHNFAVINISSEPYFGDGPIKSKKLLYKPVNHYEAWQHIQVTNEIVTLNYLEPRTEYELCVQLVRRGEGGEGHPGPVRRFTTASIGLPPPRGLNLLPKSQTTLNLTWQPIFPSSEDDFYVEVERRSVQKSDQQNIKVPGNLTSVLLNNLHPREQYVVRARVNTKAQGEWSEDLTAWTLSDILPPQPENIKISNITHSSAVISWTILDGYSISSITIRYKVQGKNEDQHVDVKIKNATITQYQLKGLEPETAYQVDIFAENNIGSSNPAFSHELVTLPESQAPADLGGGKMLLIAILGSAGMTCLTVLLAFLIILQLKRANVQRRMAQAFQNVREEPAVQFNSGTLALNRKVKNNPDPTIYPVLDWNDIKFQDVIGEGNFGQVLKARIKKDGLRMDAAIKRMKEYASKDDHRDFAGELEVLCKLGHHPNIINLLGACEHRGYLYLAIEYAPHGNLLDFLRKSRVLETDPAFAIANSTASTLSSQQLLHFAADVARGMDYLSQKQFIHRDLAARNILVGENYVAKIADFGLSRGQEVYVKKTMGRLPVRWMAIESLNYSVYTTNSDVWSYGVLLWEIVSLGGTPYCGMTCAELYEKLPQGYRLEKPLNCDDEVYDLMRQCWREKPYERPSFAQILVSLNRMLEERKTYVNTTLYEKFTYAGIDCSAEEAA

[5] = biological target: Angiopoietin-1 receptor (Homo sapiens) (UniProt Q02763); conditions: at 1 µM
[6] = biological target: T2, Non-receptor tyrosine-protein kinase TNK1 (Homo sapiens) (UniProt Q13470); conditions: at 0.1 µM
T2 sequence (whole entry): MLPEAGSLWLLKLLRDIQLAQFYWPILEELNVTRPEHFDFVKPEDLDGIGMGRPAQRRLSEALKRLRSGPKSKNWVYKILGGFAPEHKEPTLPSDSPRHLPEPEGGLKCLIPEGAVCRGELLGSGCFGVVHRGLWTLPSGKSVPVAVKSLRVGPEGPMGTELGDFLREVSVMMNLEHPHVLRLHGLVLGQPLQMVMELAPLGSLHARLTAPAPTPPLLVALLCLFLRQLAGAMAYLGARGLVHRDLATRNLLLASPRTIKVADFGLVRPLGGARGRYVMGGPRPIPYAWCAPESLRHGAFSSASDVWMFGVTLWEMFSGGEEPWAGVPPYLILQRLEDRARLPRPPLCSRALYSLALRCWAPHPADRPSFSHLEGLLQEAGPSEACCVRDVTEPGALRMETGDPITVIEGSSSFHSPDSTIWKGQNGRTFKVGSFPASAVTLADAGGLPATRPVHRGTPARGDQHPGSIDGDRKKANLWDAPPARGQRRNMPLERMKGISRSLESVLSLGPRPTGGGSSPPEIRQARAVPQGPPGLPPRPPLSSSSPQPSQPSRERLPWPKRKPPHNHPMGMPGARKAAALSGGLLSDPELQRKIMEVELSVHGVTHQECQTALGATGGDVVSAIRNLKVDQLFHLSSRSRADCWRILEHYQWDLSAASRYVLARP

[7] = biological target: T2, Non-receptor tyrosine-protein kinase TNK1 (Homo sapiens); conditions: at 1 µM
[8] = biological target: Activated CDC42 kinase 1 (Homo sapiens) (UniProt Q07912); conditions: at 0.1 µM
Activated CDC42 kinase 1 (Homo sapiens), sequence (Q07912 whole entry, looked up): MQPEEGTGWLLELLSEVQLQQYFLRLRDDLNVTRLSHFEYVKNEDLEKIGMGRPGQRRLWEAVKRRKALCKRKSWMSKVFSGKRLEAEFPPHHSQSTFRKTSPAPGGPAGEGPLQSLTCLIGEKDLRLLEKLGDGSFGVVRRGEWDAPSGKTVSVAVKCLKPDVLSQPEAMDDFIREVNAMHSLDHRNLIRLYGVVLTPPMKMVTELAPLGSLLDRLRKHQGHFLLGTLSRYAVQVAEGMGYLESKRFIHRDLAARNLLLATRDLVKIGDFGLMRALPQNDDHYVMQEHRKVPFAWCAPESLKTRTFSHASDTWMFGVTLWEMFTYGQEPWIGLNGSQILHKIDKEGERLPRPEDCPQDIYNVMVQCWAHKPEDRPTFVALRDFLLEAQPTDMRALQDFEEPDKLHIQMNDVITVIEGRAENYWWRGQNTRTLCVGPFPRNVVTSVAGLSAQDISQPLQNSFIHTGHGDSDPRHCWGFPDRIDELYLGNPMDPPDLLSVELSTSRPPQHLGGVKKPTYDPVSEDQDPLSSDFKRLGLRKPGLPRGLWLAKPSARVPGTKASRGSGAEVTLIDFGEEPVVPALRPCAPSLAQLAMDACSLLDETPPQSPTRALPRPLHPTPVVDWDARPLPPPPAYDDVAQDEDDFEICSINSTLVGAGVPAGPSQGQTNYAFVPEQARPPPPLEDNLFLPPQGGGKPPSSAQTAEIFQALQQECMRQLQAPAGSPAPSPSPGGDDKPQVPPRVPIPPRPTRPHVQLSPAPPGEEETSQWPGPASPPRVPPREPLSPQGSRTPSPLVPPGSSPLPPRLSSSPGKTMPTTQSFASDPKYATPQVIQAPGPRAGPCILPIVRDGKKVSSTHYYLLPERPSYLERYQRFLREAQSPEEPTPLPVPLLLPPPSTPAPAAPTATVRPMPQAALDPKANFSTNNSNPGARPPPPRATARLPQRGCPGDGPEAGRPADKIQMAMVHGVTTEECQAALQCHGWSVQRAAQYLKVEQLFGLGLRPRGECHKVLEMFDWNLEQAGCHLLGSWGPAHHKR

[9] = biological target: Activated CDC42 kinase 1 (Homo sapiens) (UniProt Q07912); conditions: at 1 µM
[10] = biological target: High affinity nerve growth factor receptor (Homo sapiens) (UniProt P04629); conditions: at 0.1 µM;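 also: each value is a mean of replicate percent inhibition readings against TRKA kinase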
High affinity nerve growth factor receptor (Homo sapiens), sequence (P04629 33-796 limits assumed): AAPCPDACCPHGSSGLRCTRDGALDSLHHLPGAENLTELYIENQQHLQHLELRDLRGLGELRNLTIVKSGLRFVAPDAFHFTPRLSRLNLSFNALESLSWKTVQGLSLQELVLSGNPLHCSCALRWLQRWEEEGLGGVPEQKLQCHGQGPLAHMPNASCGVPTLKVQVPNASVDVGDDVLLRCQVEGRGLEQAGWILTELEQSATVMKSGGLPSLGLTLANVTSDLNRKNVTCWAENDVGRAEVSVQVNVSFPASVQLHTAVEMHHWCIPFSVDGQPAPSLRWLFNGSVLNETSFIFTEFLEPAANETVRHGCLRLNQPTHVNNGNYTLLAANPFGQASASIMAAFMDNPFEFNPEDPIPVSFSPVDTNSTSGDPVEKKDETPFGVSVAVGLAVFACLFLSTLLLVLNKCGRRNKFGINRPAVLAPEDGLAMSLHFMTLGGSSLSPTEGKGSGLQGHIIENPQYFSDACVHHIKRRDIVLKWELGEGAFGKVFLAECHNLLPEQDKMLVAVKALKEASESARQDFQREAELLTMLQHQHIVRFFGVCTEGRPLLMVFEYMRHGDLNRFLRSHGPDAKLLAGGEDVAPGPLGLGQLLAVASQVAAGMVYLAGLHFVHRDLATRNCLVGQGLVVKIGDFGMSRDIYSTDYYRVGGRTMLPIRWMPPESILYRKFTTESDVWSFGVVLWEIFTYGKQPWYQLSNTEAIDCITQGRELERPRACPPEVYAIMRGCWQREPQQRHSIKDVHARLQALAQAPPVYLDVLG

| Structure (SMILES) | inhibition [1] | inhibition [2] | inhibition [3] | inhibition [4] | inhibition [5] | inhibition [6] | inhibition [7] | inhibition [8] | inhibition [9] | inhibition [10] |
| --- | --- | --- | --- | --- | --- | --- | --- | --- | --- | --- |
| CN(c1ccc(NC(=O)NCCN2CCOCC2)cc1)c1ccnc(Nc2ccc(CS(C)(=O)=O)cc2)n1 | -6.78% | 5.49% | 24.8% | 3.99% | 29.3% | 15.5% | 63.5% | 1.35% | 8.46% | 1.46% |
| CS(=O)(=O)Nc1ccc(-c2ccc3c(NC(=O)C4CC4)n[nH]c3c2)cc1 | -1.82% | 3.96% | 7.11% | 2.18% | 10.9% | 2.68% | 5.17% | 1.26% | 3.12% | 2.98% |
| Cc1ccc(-c2cc3c(NC(=O)C4CC4)ncnc3o2)cc1 | -1.6% | 5.2% | 13.1% | 3.09% | 4.4% | 3.37% | 6.56% | 1.58% | 4.37% | 4.74% |
| COc1c(C(N)=O)cc(-c2ccc(Cl)cc2)cc1-c1ccc(S(N)(=O)=O)cc1 | 4.05% | 7.49% | 3.79% | 5.29% | 7.54% | 2.66% | 3.9% | 1.22% | 3.03% | 4.76% |
| Cc1nnc(-c2cccc(-c3ccc(C(=O)NCC4CC4)cc3)c2)o1 | -0.72% | 5.71% | 6.71% | 2.51% | 2.87% | 2.91% | 11.3% | 1.67% | 2.25% | 3.31% |
| Nc1ncnc2occ(-c3ccc(NC(=O)Nc4cc(C(F)(F)F)ccc4F)cc3)c12 | -9.91% | 3.07% and -2.99% | 5.25% and -1.81% | 63.7% and 59.4% | 79% and 80.6% | 10.7% and 2.54% | 50% and 25.8% | 1.25% and -0.32% | 2.06% and -0.97% | 57.1% and 36.6% |
| CN1CCN(Cc2ccc(-c3cc4ncnc(Nc5ccc(OCc6cccc(F)c6)c(Cl)c5)c4s3)o2)CC1 | -0.79% and 0.39% | 0.53% and 4.75% | 4.67% and 6.65% | 4.14% and 4.04% | 16.7% and 17.8% | 2.88% and 6.1% | 18.5% and 23.1% | 1.15% and 2.06% | 2.33% and 3.5% | 1.64% and -0.7% |
| O=C1Nc2ccccc2/C1=C1\CCc2cc(O)ccc21 | -3.48% | 5.96% | 10.2% | 4.53% | 7.58% | 11.5% | 45.2% | 0.75% | 1.9% | 18.6% |
| NC(=O)c1ccc2c(-c3ccnc(NCCCO)n3)c(-c3ccc(F)cc3)nn2c1 | -0.6% | 5.81% | 16.1% | 5.27% | 6.83% | 4.67% | 2.83% | 0.88% | 5% | 3.75% |
| COC(=O)Nc1nc2ccc(Oc3ccc(NC(=O)Nc4cc(C(F)(F)F)ccc4F)cc3)cc2s1 | 0.26% | 1.25% | -0.83% | 50.8% | 78% | 11.5% | 27.2% | 0.46% | 1.35% | 24.2% |
| N#Cc1cccc(Nc2ncc(-c3ccccc3)o2)c1 | -0.14% | 1.29% | 2.29% | 0.48% | 2.45% | 2.36% | 15.4% | 0.46% | 0.86% | -0.7% |
| CCS(=O)(=O)c1ccc(OC)c(Nc2ncc(-c3cccc(C(C)=O)c3)o2)c1 | -2.16% | 6.22% | 26.6% | 2.09% | 9.26% | 15.3% | 66.9% | 1.65% | 6.5% | 4.29% |
| CCS(=O)(=O)c1ccc(OC)c(Nc2ncc(-c3cccc(F)c3)o2)c1 | 1.66% | 9.86% | 37.2% | 4.21% | 14.1% | 27.4% | 76.5% | 2.97% | 13.2% | 6.84% |
| CNC(=O)c1ncccc1Nc1nc(Nc2cc3c(cc2OC)CCCN3C(=O)CN(C)C)nc2[nH]ccc12 | 1.95% | 5.55% | 7.76% | 1.81% | -0.04% | 50% | 73% | 2.4% | 10.8% | 5.07% |
| N#Cc1ccc2c(-c3ccnc(NC4CC4)n3)c(-c3ccc(F)cc3)nn2c1 | -1.91% | -0.44% | 3.17% | 1.54% | 3.72% | -0.18% | 1.77% | 0.77% | 1.6% | -1.05% |
| c1ccc(-c2n[nH]cc2-c2ccnc(-c3ccc(OCCn4ccnc4)cc3)c2)nc1 | 0.33% | 0.42% | 0.73% | 0.28% | 3.93% | -0.4% | 5.89% | -0.42% | 0.83% | 2.17% |
| CNC(=O)c1cncc(/C=C/c2ccccc2C)c1 | -0.24% | 6.1% | 16.4% | 1.59% | -0.24% | 3.86% | 20.7% | 1.54% | 8.09% | 3.97% |
| CC(C)c1ccc(-c2cc(-c3c[nH]nc3-c3ccccn3)ccn2)cc1 | 1.09% | 2.3% | 2.11% | 4.71% | 6.64% | 0.85% | -0.32% | 0.23% | 0.19% | 0.99% |
| Nc1nonc1-c1nc2cnccc2n1C1CC1 | -1.65% and 0.1% | 4.66% and -0.83% | 7.39% and -0.23% | 1.33% and 1.27% | 5.19% and 4.75% | 3.99% and 1.62% | 9.35% and 9.64% | 1.76% and 0.5% | 3.72% and 0.02% | 3.67% and -0.15% |
